Bioassay records from PubChem BioAssay.
Hits are enriched below; roughly 14% of the tested compounds scored in any of these assays.
Lassa entry inh: inhibitors of Lassa virus binding or cell entry. Lassa virus pseudotype entry inhibition, cell reporter. actives 1.2% (n = 300,000). Potency, µM (doses to about 37.9 µM), for inactives: at the highest dose activity change, negative = inhibition, hits mostly inhibitors. AID 540256; calls by dose curve; tested in HEK293 cells; note: potency is the fitted concentration of half-maximal effect; nearly all actives have a fitted effect of over 50% in size
Pf growth 96h: P. falciparum growth inhibition at 96 hours; P. falciparum luciferase reporter growth, 96 h; Potency, µM (top dose mostly 28.7 µM), for the others: top-dose activity change, negative = inhibition, actives largely listed as inhibitors; actives 6.9% (n = 320,000); note: potency is the fitted concentration of half-maximal effect
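Luminescence readout: decreased luciferase signal marks inhibited growth of reporter-expressing P. falciparum in infected red cells (2% hematocrit, 0.05% parasitemia final), exposed to compound two generations (96 h, 37 C, 5% CO2).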
MARV entry inh: inhibitors of Marburg virus binding or cell entry; actives 1.8% (n = 300,000); Potency, µM (highest dose often 37.8 µM), for the others: at the top dose activity change, negative = inhibition, most hits filed as inhibitors; Marburg virus pseudotyped entry inhibition, cell reporter; calls by dose curve; tested in HEK293 cells; note: potency is the fitted concentration of half-maximal effect
HCMV inh: human cytomegalovirus inhibition; actives 4.5% (n = 410,000); AID 1259415; HFF cells, HCMV-luciferase reporter, 72 h; stronger effect = lower value; activity change, negative = inhibition, % at 57.5 µM; in the data active = activity change below about -60%; inconclusive = no clear call, values can overlap the other calls; inactive = above about -39%
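Inhibition of viral replication was scored as loss of reporter luminescence in HFFs infected with HCMV-luciferase (MOI 1 PFU/cell) for 72 h; compounds tested at 2 doses, normalized to buffer and Salinomycin controls.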
HCV inhibitor: inhibitors of hepatitis C virus infection | actives 3.4% (n = 340,000) | Potency, µM (titrated, usually from 41.8 µM), without a hit: top-dose activity change, negative = inhibition, hits mostly inhibitors | Huh7.5.1 HCVcc-Cre infection, luciferase reporter, 44 h; note: potency is the fitted concentration of half-maximal effect
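After 44 h co-culture of compound, cells and HCVcc-Cre (~0.5 moi), substrate is added for 15 min at room temperature and luciferase measured over 15 sec. Cells were seeded at 1,000/well and pre-cultured 4 h.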
Pf growth 48h: P. falciparum growth inhibition at 48 hours (one generation); P. falciparum luciferase growth in erythrocytes, 48 h; Potency, µM (series often up to 28.7 µM), for inactives: top-dose activity change, negative = inhibition, most hits filed as inhibitors; actives 5.9% (n = 310,000); AID 504832; note: potency is the fitted concentration of half-maximal effect
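Parasite viability was followed by luminescence of a genomically integrated firefly luciferase. Cultures held 0.1% parasitemia at 2% hematocrit (final), incubated under 5% CO2 at 37 C.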
* marks the source's active call; other numbers are inactive results; i = inactive; u = inconclusive; x = no result shown; [ ] = another dose, or the depositor's remark. Unless noted, calls come from the whole dose curve; as a rule, active = well fitted inhibition curve with a large enough effect; inconclusive = small, poorly fitted or top-dose-only effect, or another doubt; inactive = no such curve, though single readings can be large or run the other way. % is set by controls: 0 for no effect and ±100 for the full control effect.

SMILES | Lassa entry inh | Pf growth 96h | MARV entry inh | HCMV inh | HCV inhibitor | Pf growth 48h
COc1ccc(NC(=O)c2oc3ccccc3c2NC(=O)C2CC2)cc1OC | 2% | 12µM* | -26% | -21 | u | u
O=C(NCc1ccco1)c1cc(S(=O)(=O)N2CCCC2)ccc1Cl | x | 2% | x | -12 | 18% | -9%
CN1C/C(=C\c2ccc(N3CCOCC3)cc2)C(=O)/C(=C/c2ccc(N3CCOCC3)cc2)C1 | 2% | 65% | u | u | 11µM* | u
COc1ccc(C(=O)N2CCC2(C)C(=O)NC(C)C)cc1OC (stereo not drawn) | x | x | x | -13 | x | x
COc1cnc(-c2ccccn2)nc1Oc1ccc(Cl)c2ccccc12 | u | 6.6µM* | u | -100* | u | 2.1µM*
COc1ccccc1CCN1C(=S)NC(C)(C)CC1(C)O (stereo not drawn) | 6% | 9.3µM* | -5% | -6 | u | u
CCOC(=O)C1CCCN(CCC(=O)Nc2ccc(OC)cc2OC)C1 (stereo not drawn) | 10%[46.1 µM] | x | x | 0 | x | x
O=C1/C(=C/c2cccnc2)SC(=S)N1CCc1ccccc1 | x | -9% | x | -71* | 13% | u
O=C(Nc1nnc(C2CC2)s1)C1CCCCN1S(=O)(=O)c1ccccc1 (stereo not drawn) | 10% | -10% | -20% | -17 | -9% | 13µM*
CC(=O)Nc1ccc(C2Sc3ccccc3NC3=C2C(=O)c2ccccc23)cc1 (stereo not drawn) | 8%[46.1 µM] | x | u | -29 | x | x
COc1cc2c(cc1OC)C(c1ccc(F)cc1)N(c1ccccc1)C(=O)C2 (stereo not drawn) | -5%[46.1 µM] | x | 1%[46.1 µM] | 28 | x | x
O=C(Nc1ccnn1C1CCN(Cc2cccc(OCCO)c2)CC1)C1CCOC1 (stereo not drawn) | 5% | 5.2µM* | -27% | 5 | -12% | -9%
COc1ccc(N2CCN(C(=O)c3ccc4c(=O)n(Cc5ccc6c(c5)OCO6)c(=O)[nH]c4c3)CC2)cc1 | x | 13% | x | u | 16% | 0%
O=C(NCCN1C(=O)S/C(=C\c2ccc(Cl)c([N+](=O)[O-])c2)C1=O)C1=COCCO1 | u | u | u | 2 | 11µM* | -8%
CCc1cc(C(=O)NNC(=S)NC2CCCCC2)cs1 | x | -100% | x | 25 | u | 153%
C#CCOCCOCCOCCNc1nc(N2CCN(C(=O)[C@H](C)n3cc(CCCN=C(N)N)nn3)CC2)nc(N2CCN(C(=O)[C@H](C)n3cc(CCCN=C(N)N)nn3)CC2)n1 | -12% | 0.74µM* | 38% | 2 | 18% | u
O=Cc1cn(-c2ccccc2)nc1-c1cc2ccccc2oc1=O | -4% | x | -10% | -8 | u | 24%
COCc1cc(C)nc(N2CCCCC2)c1C#N | -12% | -4% | 1% | 0 | -14% | -3%
O=C(CN1CCN(c2ccccc2)CC1)Nc1ccc2c(c1)OCCO2 | u | 39% | -7% | 29 | 5% | i
COc1ccc(C2NC(=S)NC(C)=C2C(=O)Nc2ccccn2)cc1 (stereo not drawn) | x | -21% | x | 74 | 0% | 23%
COc1ccc(S(=O)(=O)Nc2ccc3c(c2)OCCO3)cc1Cl | -6% | x | -16% | -16 | 11µM* | 10%
CCN(CC)c1ccc(NC(=O)CN2CCN(S(=O)(=O)c3cc(Cl)ccc3OC)CC2)cc1 | u | x | -40% | -31 | u | 10µM*
CCc1cccc(CC)c1NC(=O)COC(=O)CC1c2ccccc2CCN1S(=O)(=O)c1ccccc1 (stereo not drawn) | -3% | u | u | -37 | 7.1µM* | -21%
Cc1ccc(CSc2nnc3nc(C)cc(C)n23)cc1 | 20% | x | u | -84* | 9% | u
COc1cc([C@@H]2CC=C(C(=O)O)[C@H](c3ccc(Cl)cc3)N2S(=O)(=O)c2ccc(C)cc2)cc(OC)c1OC | x | 9.3µM* | x | 27 | 10% | 9.3µM*
SMILES | Lassa entry inh | Pf growth 96h | MARV entry inh | HCMV inh | HCV inhibitor | Pf growth 48h
CCOc1ccc(OCC)c(NC(=O)C2CCCN(c3ncccn3)C2)c1 (stereo not drawn) | 0% | -17% | 5% | -11 | u | -18%
C/C(=C\c1ccccc1)CN1CCC(C(=O)N2CCCCC2)CC1 | 17% | 3% | 2% | -21 | 5% | 1%
CCc1ccc(NC(=O)CN2C(=O)C(=O)c3ccccc32)cc1 | 0%[46.1 µM] | x | u | 42 | x | x
Nc1nc(Nc2ccccc2)nc2c1ncn2[C@@H]1O[C@H](CO)[C@@H](O)[C@H]1O | 2% | x | 11% | -37 | 2µM* | x
CC(C)c1ccc(C(=O)Nc2cc(-c3ccccc3F)nn2-c2ccccc2)cc1 | 13%[46.1 µM] | x | x | 20 | x | x
CCCC(=O)Nc1nc(-c2ccc3c(c2)CCN3S(C)(=O)=O)cs1 | -2% | -59% | -17% | -35 | 13µM* | -19%
CCOC(=O)c1cccc(NC(=O)[C@H](CSCc2ccccc2)N2Cc3ccccc3C2=O)c1 | -25%[46.1 µM] | x | -29%[46.1 µM] | -24 | x | x
O=C(NCc1cccnc1)c1ccc(NS(=O)(=O)c2ccccc2)cc1 | u | 21% | u | 19 | -5% | -21%
Cc1c(Cl)cccc1-n1ncc(C(=O)Nc2ccc3c(c2)OCCO3)c1C1CCN(C(=O)OC(C)(C)C)CC1 | u | x | x | -82* | x | x
c1ccc(CN(Cc2ccccc2)c2c3c(nc4ncnn24)CCC3)cc1 | x | u | x | -94* | -3% | u
CCOC(=O)C1=C(COC(=O)COc2ccc(C(=O)CC)cc2)NC(=O)NC1C (stereo not drawn) | 5% | 35% | 4% | -11 | 22% | 6%
Cc1cncc(C(=O)O)[n+]1[O-] | x | 5% | x | x | x | -7%
C=C1N[C@]2(C(=O)COC(C)=O)[C@@H](C[C@H]3[C@@H]4CCC5=CC(=O)C=C[C@]5(C)[C@H]4[C@@H](O)C[C@@]32C)O1 | x | 9.5µM* | x | x | x | u
Cc1ccc(NC(=S)Nc2ccc3cn[nH]c3c2)cc1C | x | 10% | x | -33 | 11% | 26%
Cc1n[nH]c(C)c1CCCCOc1ccccc1 | 10% | 0% | -21%[46.1 µM] | -82* | -30% | -4%
O=C1C(=O)N(CCCc2ccccc2)c2ccccc21 | x | 10µM* | x | x | -22% | u
COc1ccc(CCC(=O)Nc2ccc(S(=O)(=O)NC3=NCCCCC3)cc2)cc1 | x | x | x | 22 | x | x
CC(C)CCn1c(=O)c2sccc2n2c(CCCC(=O)NC3CCC(C)CC3)nnc12 (stereo not drawn) | 14%[46.1 µM] | x | x | -21 | x | x
O=C(NC1CCN(Cc2ccccc2)CC1)C1CCN(S(=O)(=O)c2ccc(Cl)cc2)CC1 | u | u | u | u | 10µM* | u
COc1ccc2sc(-c3ccc(N(C)C)cc3)c(C#Cc3cncn3C)c2c1 | x | x | x | 117 | 2.5µM* | x
CC(NC(=O)CCCN1C(=O)CCn2nc(-c3cn(C)c4ccccc34)cc21)c1ccccc1 (stereo not drawn) | -10%[46.1 µM] | x | x | -40 | x | x
